Assay outcomes: PubChem, Buhrlage Lab, Dana-Farber Cancer Institute and Novartis Institutes for BioMedical Research (Cambridge, Mass)
Only some compounds are listed: those with a hit (about 12% of all), similar ones and a draw of the others.
USP28 block: inhibitors of human USP28 deubiquitinase. Q96RU2. purified USP28, Ub-rhodamine cleavage fluorescence, 30 min. inhibition, % at 25 µM. 47,000 tested, 3% active. AID 1645857
USP30 block: blocks human USP30 ubiquitin-rhodamine cleavage; 47,000 tested, 5.3% active; purified USP30, Ub-rhodamine cleavage fluorescence; Q70CQ3; inhibition, % at 25 µM
Target sequence (Q70CQ3 whole entry, looked up): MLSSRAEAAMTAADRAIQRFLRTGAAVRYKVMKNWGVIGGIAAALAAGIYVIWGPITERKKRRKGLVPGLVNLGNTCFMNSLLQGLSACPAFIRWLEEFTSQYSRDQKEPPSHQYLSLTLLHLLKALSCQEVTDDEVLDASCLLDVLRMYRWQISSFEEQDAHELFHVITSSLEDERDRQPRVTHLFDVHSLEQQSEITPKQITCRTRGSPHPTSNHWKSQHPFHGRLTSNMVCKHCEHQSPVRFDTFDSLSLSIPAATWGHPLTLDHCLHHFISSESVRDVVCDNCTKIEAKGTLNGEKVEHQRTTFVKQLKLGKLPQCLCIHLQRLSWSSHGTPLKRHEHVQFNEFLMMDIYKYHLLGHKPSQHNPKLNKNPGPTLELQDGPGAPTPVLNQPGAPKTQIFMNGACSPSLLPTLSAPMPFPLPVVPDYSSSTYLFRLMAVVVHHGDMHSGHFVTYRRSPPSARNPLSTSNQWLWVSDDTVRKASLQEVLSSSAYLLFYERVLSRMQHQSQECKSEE
USP17 inh: human USP17-like deubiquitinase inhibition; A8MUK1; purified USP17, Ub-rhodamine cleavage fluorescence, 3 h; inhibition, % at 50 µM; 47,000 tested, 6.5% active
OTUD3 block: blocks human OTUD3 ubiquitin-rhodamine cleavage. 47,000 tested, 0.7% active. AID 1645858. inhibition, % at 25 µM. purified OTUD3, Ub-rhodamine fluorescence, 2 h. Q5T2D3
Starred values were filed as active, the others as inactive; . = no result shown. Rule as the data show it: active = inhibition above about 30%; inactive = the rest.

SMILES | USP28 block | USP30 block | USP17 inh | OTUD3 block
COc1cnc(CSc2nccc(C)n2)cc1OCC(=O)Nc1ccccc1F | -0.1 | 6.5 | -9.2 | 3.8
COc1cccc(-n2nnc(C(=O)Nc3ccc(C)c(C)c3)c2C)c1 | 58.4* | 6.2 | 16.4 | 13.0
COc1ccc(OC)c(CCNC(=O)c2ccc3c(=O)n4c(nc3c2)CCCC4)c1 | 13.6 | 17.4 | 11.6 | 13.2
O=C(CSc1nnc(-c2ccccc2F)n1CCc1ccccc1)c1c[nH]c2ccccc12 | -44.2 | -45.2 | -51.5 | -22.0
COc1ccc(Sc2cc(C(F)(F)F)nc(-c3ccccn3)n2)cc1 | 0.7 | 17.5 | -5.8 | -0.3
Cc1ccc(C)c(-c2cc3c(=O)n(Cc4noc(CN5CCCCC5)n4)ccn3n2)c1 | 70.5* | -52.4 | -8.7 | -15.3
Cn1c(=O)c2c(nc3n(CCO)c(-c4ccc(Cl)cc4)cn23)n(C)c1=O | 9.6 | 36.1* | 5.5 | 5.4
Cc1cc(OCC(=O)Nc2ccc(C#N)cc2)nc(-c2ccc(F)cc2)n1 | 11.7 | 28.5 | 18.5 | 2.5
COc1ccc(OC)c2sc(N(Cc3ccncc3)C(=O)c3ccco3)nc12 | 18.0 | 43.4* | 23.8 | 12.6
CCc1ccc(NC(=O)C2Nc3ccccc3S(=O)(=O)N2)cc1 (stereo not drawn) | 22.4 | 45.7* | 41.1* | 12.0
COc1ccc(Cc2nnc(Nc3ccc(F)cc3)[nH]c2=O)cc1OC | 9.8 | 34.9* | 3.9 | 13.6
COC(=O)c1c(NC2CCCCC2)c2cccc(Cl)c2[nH]c1=O | 3.2 | 8.1 | 5.1 | 10.1
O=C(CSc1ncnc2c1oc1ccccc12)Nc1cccc2ccccc12 | 0.0 | 15.7 | 8.5 | 7.5
O=C(COc1coc(CN2CCc3ccccc3C2)cc1=O)Nc1ccc(F)cc1 | 13.8 | -3.0 | 18.2 | 6.8
O=C(COC(=O)c1cc(Cl)c2c(c1)OCO2)Nc1ccc2[nH]c(=O)[nH]c2c1 | 51.1* | -26.9 | 56.8* | 30.7*
Cc1nc2cc(N3CC(C(=O)Nc4ccccc4C)CC3=O)ccc2o1 (stereo not drawn) | 11.7 | 9.0 | 6.3 | 8.7
Cc1ccc(S(=O)(=O)N2CC[C@@H]3[C@H]2C(=O)N(C)[C@@H](C)C(=O)N3C)cc1 | 0.1 | 13.4 | -1.8 | 0.0
Cc1nn(CC(=O)Nc2ccc(Br)c3cccnc23)c(=O)c2ccccc12 | 15.1 | 13.9 | 65.1* | -0.1
CC(CNC(=O)c1nc(-c2ccc3c(c2)OCC(=O)N3C)no1)c1ccccc1 (stereo not drawn) | 38.7* | 28.9 | 3.4 | 10.5
COc1ccc(CNC(=O)c2ccccc2N2C(=O)N3CCc4c([nH]c5ccc(OC)cc45)[C@@]3(C)C2=O)cc1 | 6.4 | 17.9 | 44.6* | 22.5
CC(=O)N1CCc2sc(S(=O)(=O)NC3CCCCCC3)cc2C1 | -4.2 | 12.2 | -10.0 | 3.9
O=C(c1nnn(-c2ccc(F)cc2)n1)N1CCN(c2ccccc2O)CC1 | 1.4 | 17.1 | 1.5 | -2.9
Cc1ccc(NC(=O)C2Nc3ccccc3S(=O)(=O)N2)cc1C (stereo not drawn) | . | . | 66.4* | 1.6
O=C(CCN1C(=O)c2cccnc2Sc2ccccc21)NCc1ccc(F)cc1 | -1.6 | -4.7 | 2.8 | 3.2
CCS(=O)(=O)N1Cc2ccccc2CC1C(=O)N=c1sc2ccccc2n1C (stereo not drawn) | 7.9 | -100.8 | 0.1 | -33.1
SMILES | USP28 block | USP30 block | USP17 inh | OTUD3 block
CCNS(=O)(=O)c1ccc(-c2ccc(-n3cnnn3)cc2)cc1 | 8.0 | 25.0 | 20.4 | -0.5
O=C(c1ccccc1F)N1CCC2(CC1)OCCN2S(=O)(=O)c1ccccc1 | 4.3 | 4.9 | 0.0 | 2.9
O=C(COc1ccc(Cl)cc1)Nc1noc(-c2cccs2)n1 | 31.2* | 44.4* | 47.5* | 0.3
COc1ccc(C)cc1Nc1cc(C)nc2nc(-c3ccco3)nn12 | -2.5 | -22.6 | 17.3 | -12.4
COc1cc(C(C(=O)NC(C)(C)C)N(Cc2ccccc2Cl)C(=O)c2cccc(-n3cnnn3)c2)cc(OC)c1OC (stereo not drawn) | -5.3 | -8.6 | -1.2 | -12.3
COc1ccc(CCNC(=O)c2cc(S(=O)(=O)N3CCOCC3)ccc2F)cc1OC | -15.3 | 0.2 | -10.1 | -4.1
O=C(COC(=O)C(Cc1c[nH]c2ccccc12)NC(=O)c1ccc(F)cc1)Nc1c(Cl)cccc1Cl (stereo not drawn) | 9.5 | 0.6 | 11.7 | -2.4
CCOC(=O)c1ccc(NC(=O)C[n+]2cc(-c3ccc(Cl)cc3)n3c2CCC3)cc1 | 34.8* | 51.4* | 8.9 | 23.8
COc1cccc(OC)c1C(=O)Nc1c(NCc2ccccc2)c2ccccc2oc1=O | 17.8 | 16.8 | 30.5* | 13.4
COc1ccc(NS(=O)(=O)c2ccc(/C=C\c3onc(C)c3NC(C)=O)cc2)cc1 | . | . | 5.4 | 4.0
O=[N+]([O-])c1cccc(-c2noc(CSc3ccccc3)n2)c1 | 66.9* | 23.6 | 6.0 | 15.6
COc1ccc(NC(=O)N(C2=NCCC2)c2ccccc2)cc1 | 0.7 | 6.3 | 11.4 | 0.6
CCOc1ccccc1NC(=O)Cn1c(=O)n(CCC(=O)NC2CCCC2)c(=O)c2ccccc21 | 5.3 | 7.8 | 41.4* | 16.7
COc1cc(OC)cc(N2C(=O)N(CC(=O)c3ccc(Br)cc3)c3ccccc3S2(=O)=O)c1 | 11.4 | 22.6 | 30.3* | -4.7
COc1ccc(NC(=O)Cc2c(C)nc3c(-c4ccccc4)c(C)nn3c2C)cc1 | -14.2 | 7.8 | . | 4.5
Cn1c(C(=O)NCCc2ccc(S(N)(=O)=O)cc2)cc2sc(Cl)cc21 | 41.5* | 1.5 | 23.8 | -15.0
CCOC(=O)Cn1cnc2c(sc3nc(-c4ccco4)c4c(c32)CC(C)(C)OC4)c1=O | -17.5 | -88.0 | 13.4 | -6.7
CN1C(=O)COc2cc(-c3noc(C(=O)NC4CCCCC4)n3)ccc21 | 12.2 | 31.1* | 26.1 | 12.9
CCCC(=O)N1CCC2(CC1)Nc1ccccc1NC2=O | 7.0 | -13.2 | 69.8* | -2.0
CC(C)CCn1c(=O)c2ccccc2n2c(CCC(=O)NCc3cccnc3)nnc12 | 3.2 | 18.5 | 10.1 | 11.3
CCCCN(CC)c1ncnc2c1sc1nc(-c3ccco3)c3c(c12)CC(C)(C)OC3 | 11.6 | -33.9 | 53.4* | 10.5
COc1ccc(NC(=O)N(C2=NCCC2)c2ccc(C)cc2)cc1 | -4.4 | -5.0 | -2.5 | -7.1
O=C(Cc1ccc(-n2c(=O)c3sccc3n(Cc3ccc(F)cc3)c2=O)cc1)NCCc1ccccc1 | . | . | 66.9* | -7.8
COC1=CC(=O)c2c(O)c(C)c(CC(C)=O)c(O)c2C1=O | -0.1 | -98.4 | 63.9* | -22.5
COc1ccc(-c2cn3c(-c4ccccc4)c(-c4ccccc4)nc3n2-c2ccccc2)cc1 | 17.5 | 37.1* | 47.7* | 24.0
SMILES | USP28 block | USP30 block | USP17 inh | OTUD3 block
CSc1cccc(NC(=O)CNC(=O)c2cc3ccccc3o2)c1 | 13.4 | -27.5 | 65.3* | -12.4
O=C(NCc1c(-c2ccc(Cl)cc2)nc2n1CCS2)c1cccnc1 | -4.5 | -35.0 | -10.0 | -8.3
O=[N+]([O-])c1ccc(N2CCN(c3ncnc4c3[nH]c3ccc(F)cc34)CC2)cc1 | 2.7 | 8.0 | 64.9* | 3.8
CC(=O)Nc1ccc(Oc2cncc(Cl)c2)nc1 | -2.8 | 2.1 | 5.3 | 5.9
COc1ccc(CCNC(=O)CCCn2c(SCC(=O)NCc3ccco3)nc3ccccc3c2=O)cc1OC | 0.3 | 40.6* | 32.7* | 37.1*
N#Cc1c(N)nc2c(c1N)C(c1ccccc1)CO2 (stereo not drawn) | 17.6 | 57.9* | 43.9* | 4.1
